# KB-3-1 tox – kills parental KB-3-1 adenocarcinoma cells. 400,000 tested, 1.4% active. Potency, µM (series often up to 46.1 µM), usual class: cytotoxic. KB-3-1 viability, CellTiter-Glo ATP luminescence, 72 h; note: potency is the fitted concentration of half-maximal effect; % is set by controls: 0 for no effect and ±100 for the full control effect; nearly all actives have a fitted effect of over 60% in size
#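 Screening of KB-3-1 cells (DMEM, 10% FBS, phenol-red free) ran from lowest to highest compound concentration; after 72 h at 37 °C viability was read luminescently and curves fitted.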
# SW480 rereplic – induces DNA re-replication in SW480 colon adenocarcinoma cells; Potency, µM (titrated, usually from 46.1 µM), inactives show at the top dose re-replication activation, hits mostly activators; SW480 DNA re-replication, Hoechst DNA content imaging, 48 h; 340,000 tested, 1.8% active; AID 624297; note: potency is the fitted concentration of half-maximal effect; % of control where 0% means no effect; nearly all actives have a fitted effect of over 55% in size
#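 Cells (250 per well) received 23 nL compound or DMSO by pin tool and were kept 48 hr at 37 C, 5% CO2. Nuclei were then stained with Hoechst for 40 min and scanned for DNA content.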
# MCF10A rerep – DNA re-replication induction in MCF 10a cells; MCF 10A DNA re-replication, Hoechst nuclear intensity, 48 h; Potency, µM (doses to about 46.1 µM), for the others: at the top dose activity, positive = re-replication, hits mostly activators; 350,000 tested, 2.9% active; AID 624296; note: potency is the fitted concentration of half-maximal effect; % of control where 0% means no effect; nearly all actives have a fitted effect of over 50% in size
# IL1B secr inh – inhibitors of inflammasome signaling (IL-1 beta secretion). THP-1 LPS/ATP IL-1B secretion, AlphaLISA, 16 h; stronger effect = lower value. activity change, % at 57.5 µM. 360,000 tested, 4.7% active. AID 743279; in the data active = activity change below about -50%; inconclusive = mostly about -30% to -49%; note: % is set by controls: 0 for no effect and ±100 for the full control effect
#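 THP-1 cells pretreated 1 hr with compounds (up to 57.5 uM final), then stimulated with LPS (250 ng/mL final) plus ATP (1.25 mM final); secreted IL-1B measured by AlphaLISA after 16 hr, decreased signal indicating inhibition.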
# KB-V1 cytotox – kills drug-selected multidrug resistant KB-V1 cells | AID 1347076 | Potency, µM (top dose mostly 46.1 µM), most hits filed as cytotoxic | KB-V1 MDR cells viability, CellTiter-Glo, 72 h | 400,000 tested, 3.4% active; note: potency is the fitted concentration of half-maximal effect; % is set by controls: 0 for no effect and ±100 for the full control effect; nearly all actives have a fitted effect of over 60% in size
#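 Cytotoxicity via CellTiter-Glo luminescence after 72 h compound exposure at 37 degrees C. Cells: drug-selected KB-V1 line, DMEM phenol-red free plus 10% FBS. Compounds tested at multiple concentrations; normalized data fitted to concentration-effect curves.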
# * hit, by the source's call; i = inactive; u = inconclusive; x = no result shown; ! = a repeat was not active. An excerpt weighted towards active compounds, which were near 9.9% of everything screened. Unless noted, calls come from the whole dose curve; as a rule, active = well fitted curve in the direction sought with a large enough effect; inconclusive = small, poorly fitted or top-dose-only effect, or another doubt; inactive = no such curve, though single readings can be large; an effect the other way counts as inactive or inconclusive.
SMILES,KB-3-1 tox,SW480 rereplic,MCF10A rerep,IL1B secr inh,KB-V1 cytotox
O=C(Nc1ccc2c(c1)OCCO2)c1ccc(Br)s1,18µM*,107%,u,-76*,13µM*
O=C(CSC1=NCCN1)Nc1ccccc1[N+](=O)[O-],i,-4%,u,-119*,i
CCSc1oc(-c2ccco2)nc1S(=O)(=O)c1ccc(Br)cc1,i,x,x,x,i
CCC(=O)Nc1ccc(S(=O)(=O)N2CCCCC2)cc1OC,i,-8%,28%,25,i
OCC(O)CO,x,-7%,0%,x,x
CCCC(=O)NC(c1cccc([N+](=O)[O-])c1)c1ccc2cccnc2c1O (stereo not given),9.2µM*,x,x,58,u
O=C(NCC(=O)N1CCN(c2ccccc2)CC1)c1ccc(Cl)cc1,i,-15%,-3%,-15,i
COc1ccc2ccccc2c1CN1CCN(C(=O)c2ccco2)CC1,i,2%,9%,-52*,u
O=C(COc1ccccc1)Nc1cccc(-c2nc3cc4ccccc4cc3[nH]2)c1,u,u,15µM*,-85*,9.2µM*
Cc1ccnc(NC(=O)CCNC(=O)c2ccccc2Cl)c1,i,-5%,-1%,21,i
COc1ccc(N2CC(C(=O)N/N=C/c3cc([N+](=O)[O-])ccc3O)CC2=O)cc1 (stereo not given),u,u,u,96,i
COc1ccccc1-c1c(C)nn2c(N3CCC(C(N)=O)CC3)cc(C)nc12,u,-14%,0%,-12,i
COc1cc(Cl)c(C)cc1NC(=O)c1ccccc1NC(=O)CN1CCN(c2ccccn2)CC1,i,8%,u,-66*,i
Cc1cc(NC(=O)CC2(CC(=O)O)CCCC2)n(C)n1,i,-16%,-5%,14,i
NCC1CCC(N)C(O[C@@H]2C(O)[C@H](O[C@H]3OC(CO)C(O)C(N)C3O)[C@@H](N)C[C@H]2N)O1 (stereo not given in full),x,-4%,1%,x,x
C=CCc1cc(Cl)ccc1OCCOCCNC(C)CC (stereo not given),i,u,u,-78*,i
COCCCn1c(SCc2ccc(OC)cc2)nc2cc(OC)c(OC)cc2c1=N,i,-21%,8%,42,i
COC(=O)COc1ccc2occ(C(C)=O)c2c1,i,16µM*,8.2µM*,16,i
CCn1ncc(Br)c1C(=O)Nc1cccc(F)c1,i,1%,3%,16,i
CC(C)(C)C(=O)CSc1ccc(S(=O)(=O)N2CCN(Cc3ccccc3)CC2)cn1,i,6%,1%,-23,u
O=C1CCCc2cc(S(=O)(=O)NCC3CCC(C(=O)Nc4ccc(Cl)cc4)CC3)ccc2N1 (stereo not given),i,x,x,x,i
CCSCCOC(=O)C1=C(C)N(C)C(=O)NC1c1ccc2c(c1)OCO2 (stereo not given),i,-7%,-1%,17,i
COc1ccc(S(=O)(=O)NC(=O)C2(C)CCN2C(=O)c2cccc(F)c2)cc1 (stereo not given),i,x,x,-2,i
O=C(CCNC(=O)c1ccc([N+](=O)[O-])cc1)Nc1ccc(F)cc1F,i,-15%,0%,-16,i
CCOC(=O)c1c(NC(C)=O)sc2c(O)cccc12,i,-15%,1%,17,i
SMILES,KB-3-1 tox,SW480 rereplic,MCF10A rerep,IL1B secr inh,KB-V1 cytotox
CCOc1c2c(c(-c3ccc4c(c3)OCO4)c3cc(OC)c(OC)cc13)C(=O)OC2,1.3µM*,x,x,x,u
COc1ccc(Cl)cc1NC(=O)CSc1nc(C)cc(C)n1,i,u,0%,15,i
CC(C)CCNC(=O)C(c1ccc(O)cc1)N(C(=O)C1COc2ccccc2O1)c1cccc(O)c1 (stereo not given),i,-53%,4%,-76*,i
CC[C@]12C(=O)N(C)C[C@H]([C@@H]3C(=O)N(Cc4ccccc4)C(=O)[C@@H]31)N2C(=O)c1ccc(F)cc1,i,-15%,1%,23,i
O=C(NCCCCCCCN1CCCCCCC1)C(C1CCCCC1)C1CCCCC1,u,u,2%,-82*,3.3µM*
O=C(Nc1ccc(OC(F)F)cc1)Nc1cccc(C(F)(F)F)c1,8.2µM*,u,u,-80*,13µM*
O=C(NCc1ccc(F)cc1)c1cccc(S(=O)(=O)N2CCCC2)c1,i,-1%,19%,6,23µM*
CNC[C@H]1Oc2cc(Br)ccc2S(=O)(=O)N([C@@H](C)CO)C[C@@H]1C,i,x,x,-13,i
Cc1ccc2ccccc2c1CSc1nc(N)nc2c1ncn2CC(C)C,i,2%,21%,u,21µM*
O=[N+]([O-])c1cc(-n2cccc2)ccc1N1CCOCC1,u,-6%,-2%,-14,6.5µM*
Cc1ccc(S(=O)(=O)NC2c3cccc4cccc(c34)C2Sc2nncn2C)cc1 (stereo not given),u,2%,u,10,i
Cc1ccc(C(=O)n2c3ccccc3c3ccccc32)cc1,10µM*,21µM*,u,43,8.2µM*
COc1ccccc1Nc1nc(-c2c(C)[nH]c3ccccc23)cs1,i,10µM*,5.8µM*,-1,i
O=S1OC(c2ccccc2)c2cc(Cl)ccc21 (stereo not given),i,-6%,-65%,-111*,i
CCc1c(C)c2cc(Cl)c(O)c(CN3CCCC3)c2oc1=O,i,21µM*,u,9,i
COc1ccccc1/C=C1\SC(=S)N(CC(=O)NC2CCS(=O)(=O)C2)C1=O (stereo not given),i,-8%,-19%,0,i
COc1ccc(C(c2c(O)cc(C)oc2=O)c2c(O)cc(C)oc2=O)cc1,i,-1%,-6%,19,i
COc1cccc(NC(=O)C(C)(C)C)c1,i,-6%,-7%,27,i
COc1ccccc1CNC(=O)c1cc(S(=O)(=O)N2CCCC(C)C2)cn1C (stereo not given),i,x,x,x,i
CC(C)(C)n1ncc2c(=O)n(CC(=O)NCc3ccc(F)cc3)cnc21,9.2µM*,u,u,37,9.2µM*
O=C1c2ccccc2C(=O)N1CCCc1c[nH]c2ccc(Cl)cc12,u,-100%,1%,-20,21µM*
O=C(CCC(=O)N1CCN(S(=O)(=O)c2ccc3ccccc3c2)CC1)Nc1cc(Cl)cc(Cl)c1,i,2%,u,-53*,i
O=C(O)C1CCCCC1C(=O)NCCc1ccc(F)cc1 (stereo not given),i,-4%,-2%,1,i
Cc1[nH]nc(-c2cccnc2)c1N=NN(C)C,u,2.6µM*,1.6µM*,-104*,16µM*
COc1ccc(-c2csc(N3CCN(c4cc(C)nc5ccccc45)CC3)n2)cc1OC,i,u,24%,-101*,16µM*

# Compound activity: PubChem, National Center for Advancing Translational Sciences (NCATS)
